Data on 15 molecules can be found in the supplement of paper PMC6522484.

The test system of assay [1] is DLD1. Description: cell viability (CellTiter-Glo) relative to plate median (fraction of plate median); higher = more viable cells. The following applies: 5 µM; treatment time 24 h; reporter: 7TFP. In a few lines: (§1)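 On parallel plates, a Tecan F500 reader recorded either firefly luciferase or CellTiterGlo luminescence. The plates held colorectal cancer cells stably transduced with lentiviral TCF/Wnt firefly luciferase reporters (7TFP or TCF4/Wnt), seeded in 384-well format and treated 24 h later with library compounds at a final 5 µM for 24 h. Per-well signals were normalised to the plate median (webcellHTS2, additive, no log transformation), and two independent replicates were averaged.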
A general note: ATP-based viability assays read luminescence as a measure of living cells.

Assay [2] relates to HCT116. The assay is described as above. The conditions noted are these: 5 µM; treatment time 24 h; reporter: TCF4/Wnt. Summed up:
as §1

Assay [3] deals with SW480. The assay is described as above. The following applies: 5 µM; treatment time 24 h; reporter: 7TFP. In a few lines: as §1
In assay [4] the test system is DLD1. Description: TCF/Wnt firefly luciferase reporter signal relative to plate median (fraction of plate median); higher = higher Wnt reporter signal. The conditions noted are these: 5 µM; treatment time 24 h; reporter: 7TFP. Summed up:
as §1
In general terms: A reporter such as luciferase makes a cellular process visible.

In assay [5] the test system is SW480. Described as above. The following applies: 5 µM; treatment time 24 h; reporter: 7TFP. Summed up: as §1

± gives the standard deviation of the averaged measurements.

For `O=C(O)C1CCCNC1` (stereo not given), the results for the cell viability in assay [1], in assay [2] and in assay [3] were 0.994 ± 0.023, 1 ± 0.071 and 0.948 ± 0.067, respectively. For the same molecule, the “TCF/Wnt firefly luciferase reporter signal” value in assay [4] came out at 1.03 ± 0.065; in assay [5] it was 0.938 ± 0.13.
In the case of `Nc1ccc(S(=O)(=O)Nc2ncccn2)cc1`, the cell viability came to 0.92 ± 0.032 in assay [1], 1.04 ± 0.069 in assay [2] and 0.9685 ± 0.0021 in assay [3]. In addition, the “TCF/Wnt firefly luciferase reporter signal” value in assay [4] came out at 1.05 ± 0.14; in assay [5], 1.01 ± 0.083.
Consider `O=C(O)/C=C/C=C/c1ccccc1`, for which the cell viability was 0.976 ± 0.16 in assay [1], 0.9625 ± 0.0092 in assay [2] and 0.98 ± 0.0057 in assay [3]. The “TCF/Wnt firefly luciferase reporter signal” value in assay [4] came out at 0.906 ± 0.028; in assay [5], 0.729 ± 0.071.
`CCN(CC)CCNC(=O)c1ccc(N)cc1`: the values for the cell viability in assay [1], in assay [2] and in assay [3] were 1 ± 0.083, 0.988 ± 0.06 and 1.02 ± 0.055, respectively. Further, the “TCF/Wnt firefly luciferase reporter signal” value in assay [4] stood at 1.045 ± 0.0071; in assay [5] it was 1.08 ± 0.099.
With `COc1cc(C(C)=O)cc(OC)c1O`, the values for the cell viability in assay [1], in assay [2] and in assay [3] were 1.03, 0.922 ± 0.086 and 1.01 ± 0.018, respectively. In addition, the “TCF/Wnt firefly luciferase reporter signal” value in assay [4] amounted to 0.946 ± 0.1; in assay [5], 0.958 ± 0.012.
On to `CC(CN(C)C)CN1c2ccccc2CCc2ccccc21` (stereo not given), for which the cell viability in assay [1] was 1 ± 0.021; in assay [2], 0.929 ± 0.055; in assay [3], 1.05 ± 0.086. Further, the entries for the “TCF/Wnt firefly luciferase reporter signal” value in assay [4] and in assay [5] were 0.93 ± 0.097 and 1.13 ± 0.099, respectively.
`CCCC(=O)NCCc1ccccc1` [N-(2-Phenyl)ethylbutyramide]: the values for the cell viability in assay [1], in assay [2] and in assay [3] were 1.07 ± 0.11, 1.08 ± 0.15 and 1.06 ± 0.071, respectively. For the same molecule, the figures for the “TCF/Wnt firefly luciferase reporter signal” value in assay [4] and in assay [5] were 1.07 ± 0.14 and 0.9865 ± 0.00071, respectively.
Taken in the same sequence, the figures for `O=C(Oc1cc(O)cc2c1C[C@@H](OC(=O)c1cc(O)c(O)c(O)c1)[C@@H](c1cc(O)c(O)c(O)c1)O2)c1cc(O)c(O)c(O)c1` were 1.06 ± 0.028, 1.1 ± 0.12, 1.04 ± 0.021, 0.89 ± 0.0071 and 0.951 ± 0.048.
As to `Cc1ccc(=O)n(-c2ccccc2)c1`, the cell viability turned out to be 0.911 ± 0.041 in assay [1], 0.866 ± 0.096 in assay [2] and 0.945 ± 0.014 in assay [3]. For the same molecule, the “TCF/Wnt firefly luciferase reporter signal” value in assay [4] was 0.952 ± 0.17; in assay [5] it was 1.08 ± 0.14.
`COc1ccc(C(=O)/C=C/c2ccccc2)cc1`: the cell viability in assay [1] came out at 0.964 ± 0.0028; in assay [2] it was 0.977 ± 0.0085; in assay [3] it was 0.972 ± 0.069. For the same molecule, the “TCF/Wnt firefly luciferase reporter signal” value in assay [4] was found to be 0.936 ± 0.04; in assay [5] it was 0.944 ± 0.15.
For the molecule `C=C1[C@H]2CC[C@@]3(C)[C@H](c4ccoc4)OC(=O)C[C@]13O[C@H]1C[C@H](O)C(C)(C)[C@H](CC(=O)OC)[C@]12C` [3-DEOXY-3beta-HYDROXYANGOLENSIC ACID METHYL ESTER], the cell viability came to 1.01 ± 0.061 in assay [1], 0.958 ± 0.1 in assay [2] and 1.05 ± 0.11 in assay [3]. The “TCF/Wnt firefly luciferase reporter signal” value is 1.06 ± 0.05 in assay [4] and 0.952 ± 0.035 in assay [5].
Taken in the same sequence, the figures for `O=C(O)c1cc(=O)c2c(OCC(O)COc3cccc4oc(C(=O)O)cc(=O)c34)cccc2o1` were 1.04 ± 0.06, 0.9275 ± 0.0021, 1.09 ± 0.13, 0.902 ± 0.036 and 1.01 ± 0.081.
In the case of `N[C@H]1Cc2ccc(cc2)C(=O)[C@@H]2C[C@@H](O)CN2C1=O` [cyclo(4-hydroxyprolyl-phenylalanyl)], the cell viability in assay [1] stood at 0.951 ± 0.023; in assay [2], 0.907 ± 0.16; in assay [3] it was 0.956 ± 0.016. Moreover, the “TCF/Wnt firefly luciferase reporter signal” value in assay [4] worked out at 0.915 ± 0.18; in assay [5], 1.03 ± 0.028.
As for `CC(=O)N[C@@H](CS)C(=O)O`, the cell viability was determined as 0.994 ± 0.037 in assay [1], 0.988 ± 0.12 in assay [2] and 0.993 ± 0.0042 in assay [3]. For the same molecule, the “TCF/Wnt firefly luciferase reporter signal” value in assay [4] stood at 1.1 ± 0.14; in assay [5] it was 1.07 ± 0.16.
Taken in the same sequence, the figures for `Cc1c(NC(=O)c2cccnc2)c(=O)n(-c2ccccc2)n1C` were 1.01, 1.1 ± 0.042, 0.981 ± 0.015, 1.06 ± 0.17 and 1 ± 0.037.
